# KDM5B inh – blocks human KDM5B histone demethylase activity | KDM5B demethylase, FDH-coupled NADH fluorescence (FDH is formaldehyde dehydrogenase) | Q9UGL1 | 220,000 compounds, 2.6% hits | Potency, µM (series often up to 57.7 µM), most hits filed as inhibitors; active = well fitted inhibition curve with a large enough effect; note: 0% is about no effect; nearly all actives have a fitted effect of over 70% in size
# Target sequence (Q9UGL1 whole entry, looked up): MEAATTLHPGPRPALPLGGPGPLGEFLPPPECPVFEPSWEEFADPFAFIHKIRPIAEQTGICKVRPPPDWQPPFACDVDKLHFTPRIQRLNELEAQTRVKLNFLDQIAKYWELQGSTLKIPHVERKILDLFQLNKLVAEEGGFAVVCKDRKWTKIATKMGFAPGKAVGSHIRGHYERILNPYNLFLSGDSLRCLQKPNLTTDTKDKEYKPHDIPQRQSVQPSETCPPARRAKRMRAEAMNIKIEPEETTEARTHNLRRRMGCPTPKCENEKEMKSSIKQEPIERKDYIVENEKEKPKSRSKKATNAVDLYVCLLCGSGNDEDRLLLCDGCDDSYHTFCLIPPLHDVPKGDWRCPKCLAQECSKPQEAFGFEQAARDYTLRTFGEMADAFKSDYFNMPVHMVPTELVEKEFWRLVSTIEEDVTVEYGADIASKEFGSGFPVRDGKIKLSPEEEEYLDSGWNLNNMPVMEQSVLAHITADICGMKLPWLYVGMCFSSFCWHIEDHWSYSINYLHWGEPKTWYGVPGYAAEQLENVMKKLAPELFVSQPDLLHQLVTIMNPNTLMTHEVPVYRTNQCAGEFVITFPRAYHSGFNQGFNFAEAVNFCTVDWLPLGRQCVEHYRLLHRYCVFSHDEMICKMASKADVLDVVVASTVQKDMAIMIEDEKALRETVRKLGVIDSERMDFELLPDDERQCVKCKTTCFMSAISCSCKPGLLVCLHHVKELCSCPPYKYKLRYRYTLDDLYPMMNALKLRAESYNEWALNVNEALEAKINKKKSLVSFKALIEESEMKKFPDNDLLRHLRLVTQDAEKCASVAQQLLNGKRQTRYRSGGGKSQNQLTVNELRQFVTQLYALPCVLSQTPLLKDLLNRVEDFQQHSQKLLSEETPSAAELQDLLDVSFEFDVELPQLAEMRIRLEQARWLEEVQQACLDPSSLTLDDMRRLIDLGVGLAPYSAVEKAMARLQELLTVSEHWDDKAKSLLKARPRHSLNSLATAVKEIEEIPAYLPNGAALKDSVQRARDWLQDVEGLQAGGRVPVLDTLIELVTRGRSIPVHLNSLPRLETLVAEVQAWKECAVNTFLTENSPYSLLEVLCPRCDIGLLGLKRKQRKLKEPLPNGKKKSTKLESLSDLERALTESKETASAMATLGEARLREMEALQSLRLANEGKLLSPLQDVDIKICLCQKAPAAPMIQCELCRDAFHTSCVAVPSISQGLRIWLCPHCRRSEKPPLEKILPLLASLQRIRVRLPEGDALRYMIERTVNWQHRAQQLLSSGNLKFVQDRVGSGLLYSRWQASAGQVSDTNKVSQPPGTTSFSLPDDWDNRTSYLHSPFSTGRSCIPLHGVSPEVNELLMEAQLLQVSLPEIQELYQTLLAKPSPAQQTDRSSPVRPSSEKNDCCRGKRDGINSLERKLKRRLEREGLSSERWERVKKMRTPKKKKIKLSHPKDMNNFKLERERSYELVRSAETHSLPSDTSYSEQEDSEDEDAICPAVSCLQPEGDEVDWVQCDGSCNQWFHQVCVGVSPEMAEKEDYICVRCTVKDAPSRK
#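 Here, H3K4me3 peptide (12.5 µM in substrate mix) is demethylated by KDM5BΔAP, 200 nM final, after 10 min compound exposure. Formaldehyde product is coupled through FDH (0.25 U/mL in mix) to NADH fluorescence; 30-min ΔRFU feeds dose-response curves.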
# The depositor's hits bear a star; i = inactive. Many of the other results were omitted from the sample, so hits are more common in it than they were. Potency is the fitted concentration of half-maximal effect.
SMILES,KDM5B inh
Cn1cnc2cc(-c3ccc(F)cc3)cc(C(=O)NCCCn3ccnc3)c21,40µM*
CCCS(=O)(=O)N1CC(=O)N(c2cccc(F)c2)C(C)(C(=O)NC2CCCCCC2)C1 (stereo not given),i
CN(Cc1ccc(F)cc1)C(=O)C1CC1,i
C#CCN1CCN(C(=O)Nc2ccc(F)cc2)CC1,i
O=C(CCC[C@H]1NC[C@@H]2C[C@H]1CN(Cc1ccccc1)C2)NCC1CCCCC1,i
Cc1noc2c(Nc3ccncc3)cc(-c3ccc(F)cc3)nc12,28µM*
Cn1c([C@H]2CCN(Cc3ncc[nH]3)C2)nc2ccccc21,35µM*
C/C(Cl)=C\CNCc1ccco1,i
CC(=O)Nc1cccc(-c2ccnc(-c3nnc(C)n3Cc3ccccc3)c2)c1,i
CN1CCCC2(C1)CN(Cc1cccnc1)c1ccc(C(=O)NCc3cccs3)cc12 (stereo not given),i
CCOc1ccc(-c2[nH]ncc2-c2ccccc2)c(O)c1,i
Cc1nc2ccc(-c3nc(C4CCOC4)no3)cc2s1 (stereo not given),i
C[C@]1(CO)[C@H]2Cc3sc(NC(=O)c4ccco4)nc3[C@@H](CC(=O)NC3CCCCC3)[C@]2(C)CC[C@H]1O,i
O=C(NC1CCCC1)c1nc(-c2ccc3cc[nH]c3c2)no1,i
Cc1ccc(-c2cc(C(=O)N3CCC(c4nc(C5CCOCC5)no4)C3)c3ccccc3n2)cc1C (stereo not given),25µM*
COC[C@@H]1CN(Cc2cccc(C#N)c2)C[C@H]1c1ccccn1,i
Cc1cccc(-c2nc(-c3ccc(S(=O)(=O)N4CCOCC4)cc3)cs2)c1,i
CC(C)OCCCNc1nc2c(S(=O)(=O)c3ccc(C(C)C)cc3)nnn2c2ccccc12,i
Cc1cc(=O)n(CC(=O)Nc2ccccc2C)c(N(C)Cc2ccccc2)n1,i
COC(=O)[C@H](C(C)C)N(CCCc1cn(Cc2ccc(C)cc2)nn1)S(=O)(=O)c1ccc(F)cc1Br,i
CNS(=O)(=O)c1cccc(C(=O)OCc2cc(=O)oc3c(C)c(C)ccc23)c1,i
Cc1nc2n(n1)C(C(=O)Nc1ccc(C)c(C)c1)CC(=O)N2 (stereo not given),i
CCn1cc(CN2CCC3(CC2)CN(c2ccncn2)CC3CO)c(C)n1 (stereo not given),i
CC(C)CCn1c2ccccc2c2cc(CC(N)=O)ccc21,i
Cc1noc(-c2cccs2)c1C(=O)NC1CCc2ccccc21 (stereo not given),28µM*
SMILES,KDM5B inh
CC(C)OC(=O)c1cccc(NC(=O)C2=Cc3ccccc3OC=C2)c1,i
CCOc1ccccc1CNC(=O)c1noc(-c2ccc3c(c2)OCO3)n1,32µM*
CCc1noc(-c2ccn3c(CNC(=O)C4CCC4)nnc3c2)n1,i
CN1C(=O)c2cccn2CC1CNC(=O)c1cccs1 (stereo not given),i
COCCn1c(C)cc(C(=O)CSc2nc3ccc(Cl)cc3[nH]2)c1C,i
COc1ccc(CCc2nc3nccc(-c4ccccn4)n3n2)cc1,i
COC(=O)Nc1cc(C(=O)OC)cc(C(=O)OC)c1,i
O=C(c1ccc(Cl)nc1)N1CCC(N2CCCCCC2=O)CC1,i
CN(CC1CCOCC1)S(=O)(=O)c1cccs1,i
Cc1oc(C(C)(C)C)cc1C(=O)NC1CCN(Cc2ccccc2)CC1,i
CN(c1cc(=O)c2ccnc(-c3ccccc3Oc3ccccc3)c2o1)C1CCOCC1,i
COC(=O)CNC(=O)c1cc(-c2ccc(Cl)cc2Cl)nc2c1cnn2C,79µM*
CCCCCNC(=O)Cc1csc2nc(C)c(-c3cc(C)n(-c4cc(F)ccc4C)n3)c(=O)n12,25µM*
C#CCNC(=O)c1nc(-c2ccccc2)c2ccccn12,32µM*
Cc1ccc(-c2cc(N3CCC(CNC(=O)c4n[nH]c5c4CCCC5)CC3)n[nH]2)cc1,i
Cc1oc(-c2ccccc2)nc1C(=O)OC(C)C(=O)N(C)C1CCCCC1 (stereo not given),i
CNC(=O)c1cccc(-c2cnc(Nc3cccc(C(F)(F)F)c3)c3c2CCO3)c1,13µM*
Cc1nc(CSCC(=O)NCc2cccs2)cs1,i
Cn1cc(-c2ccncc2)cc1C(=O)N1CCN(c2ccccn2)CC1,i
CN(C)C(=O)[C@@H]1CN(Cc2cc(F)c(F)cc2F)C[C@H]1CO,i
CC(C)n1cc(NC(=O)c2ccc(F)cc2)cn1,i
COC(=O)c1cc2n(n1)CCCN(C(=O)CCn1cnnn1)C2,i
CC(=O)Nc1nc2ccc(NC(=O)CCC(=O)N3CCCCCC3)cc2s1,i
COc1cccc(CN2CCC3(CC2)CN(c2ccncn2)CC3CO)c1OC (stereo not given),i
Cc1cc(C)cc(NC(=S)NCc2ccc(Cl)cc2)c1,i
SMILES,KDM5B inh
O=C(CCc1nc2ccc(Cl)cc2[nH]1)N1CCc2n[nH]c(=O)n2CC1,i
O=C(c1cc2ccccc2cc1O)N1CCN(c2ccccn2)CC1,i
CN1Cc2ccc(NCc3ccccc3)nc2C(C)(C(=O)NCc2ccccc2)C1 (stereo not given),i
Cn1nccc1C(=O)N1CCC2(CC1)OC(=O)N(Cc1ccccc1C#N)C2(C)c1ccccc1 (stereo not given),i
CC(CCc1ccccc1)NC(=O)CNC(=O)c1cccs1 (stereo not given),i
Cc1cc(C)c(S(=O)(=O)Nc2cnc3ccccc3c2)c(C)c1,i
Cc1ccc(C(=O)N[C@H]2CO[C@H]3[C@@H]2OC[C@@H]3Nc2nccc(C(C)(C)C)n2)cc1,i
CC(C)C(=O)N1CCCC(CN2CCN(c3ccccn3)CC2)C1 (stereo not given),i
COc1ccc(-c2cnc(Nc3ccccc3)c3c2CCO3)cn1,40µM*
COc1ccc(-c2ccc3ncn(C4CC4)c(=O)c3n2)cc1OC,i
Cc1nc(NCc2ccccc2)sc1C(=O)NCCC(C)C,i
CCOc1cccc(-c2nc(C(=O)NCc3ccc4c(c3)OCO4)cs2)c1,25µM*
CCCc1ccc(-c2ccc(C(=O)OCC)cc2)nc1,i
Cn1c(=O)c2c(nc(NCc3ccco3)n2Cc2cccc(Cl)c2)n(C)c1=O,i
CC(C)C(=O)N1Cc2ccccc2CC2(CCCN(Cc3cccnc3)C2)C1 (stereo not given),i
O=C(CC1CCCC1)NC1CCN(c2cnn(CC3CC3)c(=O)c2)CC1,i
CCCCN(CC)CCCNC(=O)c1sc2nc3n(c(=O)c2c1C)CCCCC3,i
O=C(N[C@H]1CCN2C(=O)c3cc(-c4ccccc4)ccc3NC(=O)[C@H]12)C1CCCC1,i
O=C(NCc1ccccc1)c1nc(-c2cccc3[nH]ccc23)no1,i
CC(=O)Nc1cccc(C(=O)NCc2nnc3ccc(-c4ccccc4)nn23)c1,32µM*
O=c1ncn(Cc2ccccc2)c2ccc(-c3ccc(F)cc3)nc12,35µM*

# Assay outcomes as filed in PubChem BioAssay.
